Source: PubChem BioAssay AID430 (Sanford-Burnham Center for Chemical Genomics, 2006)
Hit rate of the full screen: of about 63,000 compounds, about 1,100 (1.7%) were called active. Many of the other results were omitted from the sample, so actives are more common in it than they were. Entries with a potency or affinity are not part of this list. Unmarked numbers belong to inactive results. Rule as the data show it: active = cytotoxicity above about 50%; inactive = the rest.

Assay: HPDE-C7 pancreatic duct cell viability loss – fluorescence, HTS (AID 430);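 also: cells exposed to compound for 48 hours before viability readout; 0% = vehicle and 100% = reference cytotoxic drug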
Conditions: HPDE-C7 pancreatic duct cells viability, at 10 µM, hits give high values

SMILES	cytotoxicity
CCOC(=O)c1ccc(N=c2sc(C(=O)OC)cc(=O)n2Cc2ccco2)cc1	116% (active)
Nn1c(SCC(=O)NCc2ccccc2)nnc1C1CC1	6.6%
CN1CCN(C(=O)c2cccc(S(=O)(=O)N3CCCCC3)c2)CC1	-2.6%
CCc1nnc(NC(=O)CSc2nnc(-c3ccccc3O)n2-c2ccc(C)cc2)s1	-7.9%
COc1ccc(-c2noc(COc3ccc(C)c(C)c3)n2)cc1OC	3.4%
COCCNC(=O)NC(=O)COC(=O)C12CC3CC(CC(NC(C)=O)(C3)C1)C2	-1.4%
CCOC(=O)N1CCN(c2c(N3CCC(N4CCCCC4)CC3)c(=O)c2=O)CC1	10.5%
O=S(=O)(Nc1ccc2c(c1)OCCO2)c1cccc2cccnc12	-0.7%
CC(C)CCn1c(SCC(=O)OCn2nnc3ccccc3c2=O)nc2ccccc2c1=O	-1.3%
O=c1[nH]c2ccccc2n1CCCN1CCN(C(c2ccccc2)c2ccccc2)CC1	-7.2%
Cc1ccc(NCc2nnc(SCC(=O)Nc3cccc(O)c3)n2CC2CCCO2)c(C)c1 (stereo not drawn)	8.8%
CCCC(C)NC(=O)c1ccc(F)cc1 (stereo not drawn)	-1.2%
CCn1c(CN2CCCCCC2=O)nnc1SCc1cnc(-c2ccccc2)s1	4.1%
COC(=O)C1=C(C)NC(=O)CC1c1cccc(Cl)c1Cl (stereo not drawn)	-12.9%
O=C(c1cc(-c2ccco2)on1)N1CCN(c2ccccc2)CC1	13.6%
COc1ccc(CNC(=O)C(C#N)c2nc3ccccc3nc2N2CCN(C)CC2)cc1 (stereo not drawn)	72% (active)
CCOC(=O)Cn1nnc(-c2ccc(OCC(C)C)cc2)n1	-9.5%
C=C(c1ccc(O)cc1)c1ccc(O)cc1	-12.8%
O=C(NC1CCCCCCC1)c1c(O)c2ccccc2[nH]c1=O	-13.7%
Cc1nnc(SCC(=O)Nc2nc3c(s2)CC(C)CC3)s1 (stereo not drawn)	1%
COC(=O)c1ccccc1NS(=O)(=O)c1ccc2c3c(cccc13)C(=O)N2	24.2%
Cc1cccc(C)c1NC(=O)N1CCC(n2cnc3ccccc32)CC1	-24.3%
Cc1cc(NC(=O)CCc2ccc(C)o2)no1	-11.8%
CCOC(=O)C1CCN(Cc2ccc(O)c3ncccc23)CC1	60.3% (active)

SMILES	cytotoxicity
Cc1ccc(Nc2nc(CSc3nnnn3-c3ccccc3)cs2)cc1	32.1%
CCOC(=O)N1CCN(C(=O)c2cc(-c3ccc(OCC)cc3)nc3ccccc23)CC1	57.6% (active)
O=S(=O)(c1cccc(-c2nnc(SCc3ccc(Cl)cc3)o2)c1)N1CCCCC1	-2.9%
CNC(=O)c1ccccc1NC(=O)c1c(O)c2c([nH]c1=O)CCCC2	0%
CC(C)Cn1c(N)c(C(=O)NCCN2CCOCC2)c2nc3ccccc3nc21	-16.3%
COc1ccc(CNc2nc3c(c(=O)[nH]c(=O)n3C)n2Cc2ccccc2C)cc1	-5.5%
O=C(NC1CCCCC1)NC1CCN(S(=O)(=O)c2ccc3c(c2)OCCO3)CC1	-1.5%
CCOC(=O)c1c(NC(=O)CN2CCOCC2)sc2c1CCCC2=O	3.3%
CC1CCN(C(=O)CSc2nnc(-c3cc4ccccc4cc3O)n2Cc2ccco2)CC1	22.2%
O=C(CSc1n[nH]c(-c2ccccc2O)n1)N1CCCc2ccccc21	2.3%
Brc1ccc(C2=Nn3c(nnc3-c3n[nH]c4c3CCC4)SC2)cc1	61.4% (active)
COc1ccc(-c2cc3ccccc3n2CC(O)CNC(CO)(CO)CO)cc1 (stereo not drawn)	6.1%
CC1=Nn2c(nnc2-c2n[nH]c3c2CCC3)SC1	-3.7%
COc1ccc(/C(O)=C2/C(=O)C(=O)N(Cc3cccnc3)C2c2ccccn2)cc1 (stereo not drawn)	-4.2%
c1ccc(-c2cc(N3CCCCC3)ncn2)cc1	-3.8%
N#Cc1ccc(NC(=O)Nc2ccc(Cl)cc2)cc1	57.7% (active)
COc1ccccc1-c1cc(C(F)(F)F)nc(S(=O)(=O)CCCC(=O)N2CCCCC2C)n1 (stereo not drawn)	88.8% (active)
Cc1cc2c(N=O)c(NO)ccc2[nH]1	67% (active)
O=C(CSc1nc2ccccc2s1)NC(=O)NCc1ccco1	82.9% (active)
CC1CCN(C(=O)CNC(=O)Cn2ccc3ccccc3c2=O)CC1	-13.9%
O=C(c1cnn2c(C(F)(F)F)cc(-c3ccco3)nc12)N1CCCc2ccccc21	4.7%
CCN(CC)C(=O)CSc1nnc(-c2cnccn2)n1-c1ccccc1	-10.7%
Fc1ccc2[nH]c3c(N4CCN(Cc5ccc6c(c5)OCO6)CC4)ncnc3c2c1	89.3% (active)
O=C(Nc1nc(-c2cccs2)c(-c2ccccc2)s1)c1ccco1	53.7% (active)

SMILES	cytotoxicity
CN(c1ccccc1)S(=O)(=O)c1ccc(C(=O)Nc2nnc(-c3ccc(F)cc3)o2)cc1	58.9% (active)
CCOc1c(OC)cccc1C1CC(=O)Nc2cc3c(cc21)OCCO3 (stereo not drawn)	13.7%
CCn1c2ccccc2c2nnc(SCC(=O)NC(C(=O)OC)C(C)C)nc21 (stereo not drawn)	0.5%
O=C(Nc1ccc(CN2CCOCC2)cc1)c1cc2ccccc2o1	-0.1%
CCc1nnc(NC(=O)c2ccc(S(=O)(=O)N(CC)Cc3ccccc3)cc2)o1	35.7%
CCCCCn1c(CN2CCN(c3cccc(Cl)c3)CC2)nc2c1c(=O)[nH]c(=O)n2C	43.9%
Cc1cc(C)c(C#N)c(SCC(=O)CC(=O)OC(C)C)n1	34.5%
Clc1ccc(-c2ccc(-c3nn4c(-c5ccco5)nnc4s3)o2)cc1	-11.9%
O=C(N1CCOCC1)N1CCN(c2ccccn2)CC1	-15.7%
CCCn1c(Sc2nnnn2-c2ccccc2)n[nH]c1=O	-7.4%
CCN(CC)c1ccc2cc(-c3nnc(-c4ccncc4)o3)c(=O)oc2c1	59.2% (active)
NC1=NC(=O)CC(C(=O)NCc2ccccc2)S1 (stereo not drawn)	-6.8%
CC(C)c1ccc(OC(=O)NCCO)cc1	-0.9%
CCc1nc2ccccc2n1CC(=O)N(C(C)CC)C1CCS(=O)(=O)C1 (stereo not drawn)	-20.3%
O=C(Nc1ccc(-c2noc(CCc3ccccc3)n2)cc1)c1cccnc1	58.7% (active)
CC(C)(C)SCCNS(=O)(=O)c1ccc(F)cc1	5.7%
CCOC(=O)C1CCCN(CC(=O)Nc2c(C(=O)OC)[nH]c3ccc(C)cc23)C1 (stereo not drawn)	-8.3%
Cc1cc2c(c(=O)n1CCN(C)C)C(c1ccc(Br)cc1)C(C#N)=C(N)O2 (stereo not drawn)	73.4% (active)
O=C(CSc1nnc(Cc2cc(=O)[nH]c(=O)[nH]2)n1-c1ccccc1)N1CCCC1	-9.2%
Cc1ccc(C(C(=O)NC(C)(C)C)N(CC2CCCO2)C(=O)Cn2nnc(-c3ccc(C)o3)n2)cc1 (stereo not drawn)	-0.4%
CCCC(c1nnnn1C1CCCCC1)N1CCN(c2ncccn2)CC1 (stereo not drawn)	-4%
CCC1Sc2ccccc2N(CC(=O)NCCC(C)C)C1=O (stereo not drawn)	-14.5%
CCOc1ccccc1NC(=O)CN(c1ccc(OC)cc1)S(=O)(=O)c1c(C)noc1C	66.8% (active)
Cc1cc(NCCN2CCOCC2)n2ncc(-c3ccc(Cl)cc3)c2n1	9.8%

SMILES	cytotoxicity
Cc1cc(N2CCN(c3ccccc3)CC2)n2c(n1)nc1ccccc12	-8.6%
CCOc1ccc(Cn2nnc(C(=O)NCc3ccc(OC)cc3)c2N)cc1	-14.5%
CCOC(=O)Nc1ccc2c(c1)Sc1ccccc1N2C(=O)CCN1CCOCC1	11.7%
CCCCCc1c(C)nc(NCc2ccccc2)[nH]c1=O	-8.7%
CCOc1cc(S(=O)(=O)n2c(C)nc3ccccc32)ccc1F	2.2%
CCOC(=O)C1C(=O)CC(C)(O)C(C(=O)OCC)C1c1ccccc1OC (stereo not drawn)	-17.4%
O=C(Nc1nnc(CC2=CCCCC2)s1)c1cccs1	0.5%
COc1ccccc1C(=O)N1CCN(c2cccc(Cl)c2)CC1	-13%
CCn1c(-c2c[nH]c3ccccc23)n[nH]c1=S	6.5%
Cn1c(=O)c2c(nc(SCC(=O)NC3CCCCC3)n2C)n(C)c1=O	-18.4%
CCN1CCN(C(=O)c2ccc3c(c2)N(Cc2ccc(F)cc2)C(=O)c2ccccc2S3=O)CC1 (stereo not drawn)	-1.9%
Cc1cc(NCCOCCO)n2ncc(-c3ccc(Cl)cc3)c2n1	65.6% (active)
CCOC(=O)Cc1csc(NS(=O)(=O)c2ccc3c4c(cccc24)C(=O)N3CC)n1	8.7%
COc1cccc(NC(=O)CSC2=C(C#N)C(c3ccco3)C3=C(CCCC3=O)N2)c1 (stereo not drawn)	22.1%
COc1ccc(C(=O)CSc2nnc(-c3ccco3)n2C)cc1	-10.7%
O=C(O)CN1CCN(Cc2ccc(F)cc2Cl)C1=O	-10.1%
CC(=O)C1=C(C)NC(SCC(=O)c2ccccc2)=C(C#N)C1CC(C)C (stereo not drawn)	8.5%
COc1cc2nc(-c3cccs3)oc(=O)c2cc1OC	16.9%
Cc1nc(SCC(=O)Nc2c(C)n(C)n(-c3ccccc3)c2=O)n[nH]1	-18.3%
Cc1ccc(NC(=O)CSc2nnc(-c3ccco3)c(-c3ccco3)n2)cc1	82.6% (active)
Cc1cc(C(=O)NCC2CCCO2)n(-c2ccccc2)n1 (stereo not drawn)	0.2%
